# Test results as given in article PMC7862700, “An all-to-all approach to the identification of sequence-specific readers for epigenetic DNA modifications on cytosine”.
# Legend:
# Assay in all cases: DAPPL (digital affinity profiling via proximity ligation, sequencing); 10 mM Tris-HCl pH 7.5, 50 mM NaCl, 1 mM DTT, 4% glycerol, room temperature, 30 min; GST-TFs on glutathione beads, 16-mer random dsDNA library, 0.1% formaldehyde crosslink after washing; high values mean tight binding
# FEV = biological target: T1, FEV (Homo sapiens, UniProt Q99581 1-238); settings: protein: recombinant; tags: N-terminal GST; dsDNA, one strand shown
# T1 sequence: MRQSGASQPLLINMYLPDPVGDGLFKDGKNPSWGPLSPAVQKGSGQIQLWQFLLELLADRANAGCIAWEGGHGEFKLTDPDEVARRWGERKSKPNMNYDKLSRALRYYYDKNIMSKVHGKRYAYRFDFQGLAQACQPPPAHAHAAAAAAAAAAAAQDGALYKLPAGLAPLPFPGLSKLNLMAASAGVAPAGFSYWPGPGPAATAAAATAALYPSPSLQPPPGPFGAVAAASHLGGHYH
# How it was run: (§1)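 Human transcription factors carrying a GST fusion were produced in yeast, bound to glutathione beads, tagged with DNA barcodes and pooled together with a tag-only sample. Each pool was held with 200 nmole of a random double-stranded 16-mer DNA library in Tris/NaCl/DTT/glycerol buffer for 30 min at room temperature, then washed, crosslinked in 0.1% formaldehyde, proximity-ligated with BsaI/T4 ligase (1 h, 37 °C), PCR-amplified and sequenced on an Illumina NextSeq500. Binding signal is the read frequency of each hexamer for a given factor divided by its frequency in the tag-only sample.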
# ETV5 = ETV5 (Homo sapiens, UniProt P41161 1-510); settings: protein: recombinant; tags: N-terminal GST; dsDNA, one strand shown
# How it was run: as §1
# HSF1 = HSF1 (Homo sapiens, UniProt Q00613 1-529); settings: protein: recombinant; tags: N-terminal GST; chain copies: 3; dsDNA, one strand shown
# How it was run: as §1
# SPIC = biological target: T2, SPIC (Homo sapiens, UniProt Q8N5J4 1-248); settings: protein: recombinant; tags: N-terminal GST; dsDNA, one strand shown
# T2 sequence: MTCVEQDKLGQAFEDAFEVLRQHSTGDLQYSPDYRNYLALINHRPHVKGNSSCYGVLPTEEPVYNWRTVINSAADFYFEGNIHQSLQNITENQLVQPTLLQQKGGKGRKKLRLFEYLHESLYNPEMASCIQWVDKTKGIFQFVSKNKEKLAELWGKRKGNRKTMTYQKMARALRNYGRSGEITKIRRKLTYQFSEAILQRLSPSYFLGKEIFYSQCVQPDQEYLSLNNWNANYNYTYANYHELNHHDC
# How it was run: as §1
# ELF4 = ELF4 (Homo sapiens, UniProt Q99607 1-663); settings: protein: recombinant; tags: N-terminal GST; dsDNA, one strand shown
# How it was run: as §1
# ELK4 = biological target: T3, ELK4 (Homo sapiens, UniProt P28324-2 1-405); settings: protein: recombinant; tags: N-terminal GST; dsDNA, one strand shown
# T3 sequence: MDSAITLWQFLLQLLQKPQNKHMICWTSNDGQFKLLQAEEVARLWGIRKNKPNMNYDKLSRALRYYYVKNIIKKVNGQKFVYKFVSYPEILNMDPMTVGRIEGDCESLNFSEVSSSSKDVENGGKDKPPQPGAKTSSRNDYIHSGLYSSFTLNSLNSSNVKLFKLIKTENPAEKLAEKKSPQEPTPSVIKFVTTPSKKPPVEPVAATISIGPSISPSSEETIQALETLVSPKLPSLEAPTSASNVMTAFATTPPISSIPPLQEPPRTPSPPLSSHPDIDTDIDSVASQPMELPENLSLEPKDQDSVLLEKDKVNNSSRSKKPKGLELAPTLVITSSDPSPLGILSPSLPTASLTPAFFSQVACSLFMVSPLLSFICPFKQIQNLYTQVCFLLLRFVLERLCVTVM
# How it was run: as §1
# ETV2 = biological target: T4, ETV2 (Homo sapiens, UniProt O00321 1-342); settings: protein: recombinant; tags: N-terminal GST; dsDNA, one strand shown
# T4 sequence: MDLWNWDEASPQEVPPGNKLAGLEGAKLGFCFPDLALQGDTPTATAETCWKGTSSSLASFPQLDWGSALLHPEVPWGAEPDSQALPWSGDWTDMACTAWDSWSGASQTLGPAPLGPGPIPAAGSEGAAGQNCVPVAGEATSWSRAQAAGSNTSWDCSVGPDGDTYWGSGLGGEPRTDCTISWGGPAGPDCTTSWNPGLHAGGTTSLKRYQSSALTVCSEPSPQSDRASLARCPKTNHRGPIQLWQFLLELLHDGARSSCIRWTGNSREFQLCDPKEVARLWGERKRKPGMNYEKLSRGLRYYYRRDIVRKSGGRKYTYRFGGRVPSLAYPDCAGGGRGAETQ
# How it was run: as §1
# ELF3 = biological target: T5, ELF3 (Homo sapiens, UniProt P78545 1-371); settings: protein: recombinant; tags: N-terminal GST; dsDNA, one strand shown
# T5 sequence: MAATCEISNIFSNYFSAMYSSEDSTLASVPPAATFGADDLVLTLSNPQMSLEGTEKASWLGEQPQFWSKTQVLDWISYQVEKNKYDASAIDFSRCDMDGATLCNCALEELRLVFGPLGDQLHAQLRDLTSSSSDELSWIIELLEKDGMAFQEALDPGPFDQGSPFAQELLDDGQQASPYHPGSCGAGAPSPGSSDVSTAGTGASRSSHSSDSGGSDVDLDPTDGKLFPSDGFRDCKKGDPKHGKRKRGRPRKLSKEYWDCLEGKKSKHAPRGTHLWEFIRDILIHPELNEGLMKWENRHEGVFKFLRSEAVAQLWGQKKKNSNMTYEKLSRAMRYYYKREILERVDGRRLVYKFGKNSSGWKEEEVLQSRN
# How it was run: as §1
# CRX = CRX (Homo sapiens, UniProt O43186 1-299); settings: protein: recombinant; tags: N-terminal GST; dsDNA, one strand shown
# How it was run: as §1
# ETV1 = ETV1 (Homo sapiens, UniProt P50549 1-477); settings: protein: recombinant; tags: N-terminal GST; dsDNA, one strand shown
# How it was run: as §1
# ERF = biological target: T6, ERF (Homo sapiens, UniProt P50548 1-548); settings: protein: recombinant; tags: N-terminal GST; dsDNA, one strand shown
# T6 sequence: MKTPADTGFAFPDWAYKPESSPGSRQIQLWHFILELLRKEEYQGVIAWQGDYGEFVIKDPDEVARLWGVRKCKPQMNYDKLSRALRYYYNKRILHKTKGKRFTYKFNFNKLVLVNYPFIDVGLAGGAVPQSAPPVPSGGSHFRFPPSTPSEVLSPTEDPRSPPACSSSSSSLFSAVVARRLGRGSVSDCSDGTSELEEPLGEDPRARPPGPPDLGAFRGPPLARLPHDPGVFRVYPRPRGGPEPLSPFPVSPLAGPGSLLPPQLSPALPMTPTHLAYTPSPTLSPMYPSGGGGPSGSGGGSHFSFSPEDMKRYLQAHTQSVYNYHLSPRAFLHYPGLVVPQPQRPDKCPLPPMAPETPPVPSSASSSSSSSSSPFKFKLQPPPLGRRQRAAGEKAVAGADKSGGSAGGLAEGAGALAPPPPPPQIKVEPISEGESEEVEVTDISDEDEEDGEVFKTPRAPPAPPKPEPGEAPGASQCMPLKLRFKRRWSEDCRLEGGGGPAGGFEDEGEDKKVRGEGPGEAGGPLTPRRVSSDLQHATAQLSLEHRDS
# How it was run: as §1
# ETV3L = biological target: T7, ETV3L (Homo sapiens, UniProt Q6ZN32 1-361); settings: protein: recombinant; tags: N-terminal GST; dsDNA, one strand shown
# T7 sequence: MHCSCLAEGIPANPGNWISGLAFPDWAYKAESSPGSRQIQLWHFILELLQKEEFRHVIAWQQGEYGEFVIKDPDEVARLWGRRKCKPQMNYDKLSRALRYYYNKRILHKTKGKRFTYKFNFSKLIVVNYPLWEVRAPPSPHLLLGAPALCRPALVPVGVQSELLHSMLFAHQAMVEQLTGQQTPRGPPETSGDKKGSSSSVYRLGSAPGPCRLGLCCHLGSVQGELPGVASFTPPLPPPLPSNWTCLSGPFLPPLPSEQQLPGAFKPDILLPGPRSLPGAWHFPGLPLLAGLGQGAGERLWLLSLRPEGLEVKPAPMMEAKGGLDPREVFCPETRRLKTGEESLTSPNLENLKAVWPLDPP
# How it was run: as §1
# ETS2 = biological target: T8, ETS2 (Homo sapiens, UniProt P15036 1-469); settings: protein: recombinant; tags: N-terminal GST; dsDNA, one strand shown
# T8 sequence: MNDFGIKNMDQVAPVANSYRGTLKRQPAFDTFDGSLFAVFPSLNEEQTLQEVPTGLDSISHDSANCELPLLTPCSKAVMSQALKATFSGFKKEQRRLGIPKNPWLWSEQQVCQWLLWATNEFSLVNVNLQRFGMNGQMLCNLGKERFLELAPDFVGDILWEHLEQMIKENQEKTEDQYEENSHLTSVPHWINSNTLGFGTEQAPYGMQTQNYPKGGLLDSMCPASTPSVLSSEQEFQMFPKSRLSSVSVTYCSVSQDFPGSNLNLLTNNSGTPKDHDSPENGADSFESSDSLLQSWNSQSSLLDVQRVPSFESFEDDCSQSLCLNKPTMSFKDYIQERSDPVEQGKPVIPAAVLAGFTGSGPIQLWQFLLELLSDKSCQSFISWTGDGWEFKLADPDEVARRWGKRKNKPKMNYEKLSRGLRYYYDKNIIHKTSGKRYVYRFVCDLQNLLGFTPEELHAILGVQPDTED
# How it was run: as §1
# SPDEF = biological target: T9, SPDEF (Homo sapiens, UniProt O95238 1-335); settings: protein: recombinant; tags: N-terminal GST; dsDNA, one strand shown
# T9 sequence: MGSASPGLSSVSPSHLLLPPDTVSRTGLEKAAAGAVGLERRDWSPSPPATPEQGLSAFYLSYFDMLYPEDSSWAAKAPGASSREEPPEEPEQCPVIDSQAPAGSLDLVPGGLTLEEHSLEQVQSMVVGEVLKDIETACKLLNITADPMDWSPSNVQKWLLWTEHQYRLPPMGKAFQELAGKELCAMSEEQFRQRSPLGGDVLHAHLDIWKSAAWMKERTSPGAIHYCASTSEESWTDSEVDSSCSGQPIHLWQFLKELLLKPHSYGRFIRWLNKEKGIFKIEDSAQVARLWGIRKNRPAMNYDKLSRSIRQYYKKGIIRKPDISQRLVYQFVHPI
# How it was run: as §1
# ETV7 = biological target: T10, ETV7 (Homo sapiens, UniProt Q9Y603 1-341); settings: protein: recombinant; tags: N-terminal GST; dsDNA, one strand shown
# T10 sequence: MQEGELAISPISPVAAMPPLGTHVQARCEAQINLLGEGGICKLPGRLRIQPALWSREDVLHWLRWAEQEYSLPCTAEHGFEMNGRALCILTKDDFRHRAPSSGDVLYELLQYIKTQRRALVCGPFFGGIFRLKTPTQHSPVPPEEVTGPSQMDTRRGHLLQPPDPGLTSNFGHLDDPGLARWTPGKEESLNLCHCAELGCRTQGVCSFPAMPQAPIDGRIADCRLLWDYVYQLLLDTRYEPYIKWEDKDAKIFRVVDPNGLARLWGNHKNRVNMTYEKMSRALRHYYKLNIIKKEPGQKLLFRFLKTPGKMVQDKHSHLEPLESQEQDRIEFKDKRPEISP
# How it was run: as §1
# ELF5 = biological target: T11, ELF5 (Homo sapiens, UniProt Q9UKW6-2 1-255); settings: protein: recombinant; tags: N-terminal GST; dsDNA, one strand shown
# T11 sequence: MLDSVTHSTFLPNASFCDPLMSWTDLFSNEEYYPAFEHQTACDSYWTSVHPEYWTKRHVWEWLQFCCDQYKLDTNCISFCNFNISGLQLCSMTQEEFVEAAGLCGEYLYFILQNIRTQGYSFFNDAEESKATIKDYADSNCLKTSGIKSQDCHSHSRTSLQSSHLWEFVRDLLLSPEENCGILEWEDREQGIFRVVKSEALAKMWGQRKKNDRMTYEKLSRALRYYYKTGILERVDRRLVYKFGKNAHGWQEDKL
# How it was run: as §1
# ETV3 = biological target: T12, ETV3 (Homo sapiens, UniProt P41162-2 1-143); settings: protein: recombinant; tags: N-terminal GST; dsDNA, one strand shown
# T12 sequence: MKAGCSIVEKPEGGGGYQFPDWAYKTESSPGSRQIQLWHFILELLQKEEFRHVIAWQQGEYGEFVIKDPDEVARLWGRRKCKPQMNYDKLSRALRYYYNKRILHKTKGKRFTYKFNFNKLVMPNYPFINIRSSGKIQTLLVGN
# How it was run: as §1
# ETV6 = ETV6 (Homo sapiens, UniProt P41212 1-452); settings: protein: recombinant; tags: N-terminal GST; dsDNA, one strand shown
# How it was run: as §1
# Chain of ETV1 (P50549 whole entry): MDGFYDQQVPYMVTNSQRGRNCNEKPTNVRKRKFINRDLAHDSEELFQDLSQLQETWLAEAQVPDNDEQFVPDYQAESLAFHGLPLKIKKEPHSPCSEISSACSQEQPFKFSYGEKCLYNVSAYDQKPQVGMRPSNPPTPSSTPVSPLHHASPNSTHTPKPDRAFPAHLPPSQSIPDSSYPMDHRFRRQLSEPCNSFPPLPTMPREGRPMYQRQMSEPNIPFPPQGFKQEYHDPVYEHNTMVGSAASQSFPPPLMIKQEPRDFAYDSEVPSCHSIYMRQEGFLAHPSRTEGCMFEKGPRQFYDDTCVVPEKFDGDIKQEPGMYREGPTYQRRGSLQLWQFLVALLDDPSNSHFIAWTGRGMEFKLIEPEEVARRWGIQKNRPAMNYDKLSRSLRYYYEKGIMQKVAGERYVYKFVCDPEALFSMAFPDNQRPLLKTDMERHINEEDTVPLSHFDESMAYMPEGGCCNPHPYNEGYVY
# Chain of ETV6 (P41212 whole entry): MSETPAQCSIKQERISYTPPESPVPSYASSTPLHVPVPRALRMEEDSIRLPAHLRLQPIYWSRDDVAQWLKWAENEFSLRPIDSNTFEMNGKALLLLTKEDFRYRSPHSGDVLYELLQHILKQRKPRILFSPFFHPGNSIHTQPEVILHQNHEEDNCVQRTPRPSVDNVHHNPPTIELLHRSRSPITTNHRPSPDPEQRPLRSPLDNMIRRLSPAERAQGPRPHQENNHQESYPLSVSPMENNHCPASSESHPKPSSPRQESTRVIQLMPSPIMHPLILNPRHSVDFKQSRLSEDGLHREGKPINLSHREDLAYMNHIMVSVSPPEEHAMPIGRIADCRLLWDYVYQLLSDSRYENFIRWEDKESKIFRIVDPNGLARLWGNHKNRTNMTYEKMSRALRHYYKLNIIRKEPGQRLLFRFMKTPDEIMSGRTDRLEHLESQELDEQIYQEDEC
# Chain of CRX (O43186 whole entry): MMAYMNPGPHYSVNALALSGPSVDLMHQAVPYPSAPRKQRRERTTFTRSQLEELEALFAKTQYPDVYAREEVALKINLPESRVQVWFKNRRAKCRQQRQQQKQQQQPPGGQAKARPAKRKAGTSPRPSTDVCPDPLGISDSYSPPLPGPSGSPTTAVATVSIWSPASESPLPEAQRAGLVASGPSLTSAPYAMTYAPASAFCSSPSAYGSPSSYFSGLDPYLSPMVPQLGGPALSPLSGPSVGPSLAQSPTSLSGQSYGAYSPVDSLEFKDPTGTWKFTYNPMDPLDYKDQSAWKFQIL
# Chain of ELF4 (Q99607 whole entry): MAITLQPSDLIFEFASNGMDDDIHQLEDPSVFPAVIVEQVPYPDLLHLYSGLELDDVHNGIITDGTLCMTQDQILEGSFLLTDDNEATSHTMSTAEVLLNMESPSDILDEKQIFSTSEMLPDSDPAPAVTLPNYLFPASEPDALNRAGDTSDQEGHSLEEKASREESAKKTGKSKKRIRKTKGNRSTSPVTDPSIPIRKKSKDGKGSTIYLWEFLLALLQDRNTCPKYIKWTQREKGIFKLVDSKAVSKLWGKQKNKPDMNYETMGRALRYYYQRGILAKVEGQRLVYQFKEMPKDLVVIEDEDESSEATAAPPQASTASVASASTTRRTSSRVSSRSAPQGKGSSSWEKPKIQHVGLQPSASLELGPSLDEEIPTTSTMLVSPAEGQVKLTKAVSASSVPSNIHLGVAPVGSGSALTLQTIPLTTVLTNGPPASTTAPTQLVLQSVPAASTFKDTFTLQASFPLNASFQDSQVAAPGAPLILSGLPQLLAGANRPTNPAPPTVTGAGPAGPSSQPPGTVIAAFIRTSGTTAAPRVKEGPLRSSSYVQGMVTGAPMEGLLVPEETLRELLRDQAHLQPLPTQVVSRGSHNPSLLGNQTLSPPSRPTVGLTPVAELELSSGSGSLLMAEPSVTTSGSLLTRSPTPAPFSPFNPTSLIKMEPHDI
# Chain of ETV5 (P41161 whole entry): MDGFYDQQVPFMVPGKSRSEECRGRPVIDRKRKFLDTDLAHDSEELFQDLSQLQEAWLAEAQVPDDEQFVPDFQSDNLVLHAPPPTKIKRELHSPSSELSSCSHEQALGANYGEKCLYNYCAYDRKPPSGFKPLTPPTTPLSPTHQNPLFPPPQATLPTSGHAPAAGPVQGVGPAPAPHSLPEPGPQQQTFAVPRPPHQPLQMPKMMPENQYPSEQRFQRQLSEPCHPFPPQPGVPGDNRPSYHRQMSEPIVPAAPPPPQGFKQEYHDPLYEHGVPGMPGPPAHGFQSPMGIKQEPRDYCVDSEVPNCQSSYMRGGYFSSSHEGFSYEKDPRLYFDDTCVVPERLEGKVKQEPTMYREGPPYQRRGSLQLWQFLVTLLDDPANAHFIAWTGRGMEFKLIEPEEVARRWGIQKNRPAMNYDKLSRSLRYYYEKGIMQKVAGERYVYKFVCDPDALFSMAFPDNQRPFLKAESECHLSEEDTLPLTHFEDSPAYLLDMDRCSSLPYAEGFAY
# Chain of HSF1 (Q00613 whole entry): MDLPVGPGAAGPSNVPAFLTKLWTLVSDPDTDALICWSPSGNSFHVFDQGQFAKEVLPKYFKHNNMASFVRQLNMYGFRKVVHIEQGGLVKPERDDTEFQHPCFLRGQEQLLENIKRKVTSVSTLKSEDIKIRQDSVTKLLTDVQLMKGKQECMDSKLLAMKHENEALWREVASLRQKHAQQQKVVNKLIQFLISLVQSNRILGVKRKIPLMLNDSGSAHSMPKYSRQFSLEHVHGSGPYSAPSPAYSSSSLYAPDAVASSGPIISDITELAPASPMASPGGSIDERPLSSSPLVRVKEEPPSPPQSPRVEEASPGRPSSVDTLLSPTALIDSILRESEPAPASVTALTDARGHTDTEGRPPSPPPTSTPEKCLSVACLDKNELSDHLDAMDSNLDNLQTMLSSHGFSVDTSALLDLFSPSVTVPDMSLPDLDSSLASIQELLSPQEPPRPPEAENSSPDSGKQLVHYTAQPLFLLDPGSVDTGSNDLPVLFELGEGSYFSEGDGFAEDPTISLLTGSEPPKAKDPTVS
sequence,measurement,setting,value
CCGAAT,binding signal,FEV,"1.16 fold enrichment (6-mer frequency, TF over GST control)"
same,binding signal,ETV5,"1.14 fold enrichment (6-mer frequency, TF over GST control)"
same,binding signal,HSF1,"1.64 fold enrichment (6-mer frequency, TF over GST control)"
same,binding signal,SPIC,"1.29 fold enrichment (6-mer frequency, TF over GST control)"
same,binding signal,ELF4,"1.16 fold enrichment (6-mer frequency, TF over GST control)"
same,binding signal,ELK4,"1.06 fold enrichment (6-mer frequency, TF over GST control)"
same,binding signal,ETV2,"1.12 fold enrichment (6-mer frequency, TF over GST control)"
same,binding signal,ELF3,"1.16 fold enrichment (6-mer frequency, TF over GST control)"
same,binding signal,CRX,"1.33 fold enrichment (6-mer frequency, TF over GST control)"
same,binding signal,ETV1,"1.19 fold enrichment (6-mer frequency, TF over GST control)"
same,binding signal,ERF,"1.35 fold enrichment (6-mer frequency, TF over GST control)"
same,binding signal,ETV3L,"1.24 fold enrichment (6-mer frequency, TF over GST control)"
same,binding signal,ETS2,"1.22 fold enrichment (6-mer frequency, TF over GST control)"
same,binding signal,SPDEF,"1.17 fold enrichment (6-mer frequency, TF over GST control)"
same,binding signal,ETV7,"1.12 fold enrichment (6-mer frequency, TF over GST control)"
same,binding signal,ELF5,"1.1 fold enrichment (6-mer frequency, TF over GST control)"
same,binding signal,ETV3,"1.12 fold enrichment (6-mer frequency, TF over GST control)"
same,binding signal,ETV6,"1.22 fold enrichment (6-mer frequency, TF over GST control)"
